# In PubChem BioAssay (NCI):
# Compounds without any hit were thinned out: in the full panel of roughly 83,000, 20% have a hit.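 The endpoint reported here, percent growth, reads 100 for growth as untreated, 0 for no net growth and -100 for all cells dead.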 Active and inactive are the calls of the source.
# Test system: NCI-H23 lung
# Assay: NCI-60 one-dose screen, 48 h (100 = growth as untreated, 0 = no growth, -100 = all killed)
# Conditions: 10 µM
# Protocol: Growth inhibition of the NCI-H23 human Non-Small Cell Lung tumor cell line is measured as a screen for anti-cancer activity. Cells are grown in 96 well plates and exposed to the test compound for 48 hours. Compounds are tested at a single concentration, which is 10^-5 M for most compounds. The reported endpoint is percent growth (GI% or GIPRCNT), where numbers from 0 - 100% represent growth inhibition, and numbers from -100% - 0 represent cell death. For example, a value of 40 represents 60% growth inhibition. A value of 0 means no net growth occurred over the course of the experiment. A value of -40 indicates 40% of cells at the beginning of the experiment died by the end of the experiment. A value of -100 means all cells are dead at the end of the experiment.
# NCI-60 Human Tumor Cell Lines Screen was performed using the standard one-dose NCI protocol, which is described in more detail at https://dtp.cancer.gov/discovery_development/nci-60/default.htm.
# Compounds with GIPRCNT values below 10 were considered active. Activity score was based on GIPRCNT using the following formula: […]
# Score is 0 for GIPRCNT values of 100 or above, 50 for GIPRCNT values of 0, and 100 for GIPRCNT values of -100.
row,Structure (SMILES),growth
1,COC(=O)C[C@](O)(CCCC(C)C)C(=O)O[C@H]1C(OC)=C[C@@]23CCCN2CCc2cc4c(cc2[C@@H]13)OCO4,-25% (active)
2,O=C(/C=C/c1ccccc1)c1nc2ccccc2n1Cc1ccc(F)cc1,-45.9% (active)
3,O=C(NCCCCC(c1ccc(F)cc1)c1ccc(F)cc1)Nc1ccc([N+](=O)[O-])c(C(F)(F)F)c1,-10.2% (active)
4,CC(C)C[C@H](NC(=O)CNC(=O)C[C@H]1O[C@@H]2OC3(C)CC[C@H]4[C@H](C)CC[C@@H]([C@H]1C)[C@@]24OO3)B(O)O,-2.35% (active)
5,CCOC(=O)C1=C(Nc2ccccc2)C(=O)OC12C(=O)Nc1ccccc12 (stereo not given),97.3% (inactive)
6,O=C(/C=C/c1ccc(F)cc1)c1nc2ccccc2n1Cc1ccc(Br)cc1,-75.4% (active)
7,COC(=O)C[C@](O)(CCC(C)C)C(=O)O[C@H]1C(OC)=C[C@@]23CCCN2CCc2cc4c(cc2[C@@H]13)OCO4,-54.3% (active)
8,Cc1c2oc3c(C)ccc(C(=O)N[C@@H]4C(=O)N[C@H](C(C)C)C(=O)N5CCC[C@H]5C(=O)N(C)CC(=O)N(C)[C@@H](C(C)C)C(=O)OC4C)c3nc-2c(C(=O)N[C@@H]2C(=O)N[C@H](C(C)C)C(=O)N3CC(=O)C[C@H]3C(=O)N(C)CC(=O)N(C)[C@@H](C(C)C)C(=O)OC2C)c(N)c1=O (stereo not given in full),-38.9% (active)
9,COC(=O)c1ccc(-n2cc(CCCN(CCNc3ccnc4cc(Cl)ccc34)C(=O)CCC(=O)O[C@@H]3O[C@@H]4OC5(C)CC[C@H]6[C@H](C)CC[C@@H]([C@H]3C)[C@@]46OO5)nn2)cc1,40.4% (inactive)
10,C[C@H]1[C@H](OC(=O)CCC(=O)N(CCCc2cn(-c3ccc([N+](=O)[O-])cc3)nn2)CCNc2ccnc3cc(Cl)ccc23)O[C@@H]2OC3(C)CC[C@H]4[C@H](C)CC[C@@H]1[C@@]24OO3,43.4% (inactive)
11,O=C([Se]C1C=CCCC1)c1ccc(C(=O)[Se]C2C=CCCC2)s1 (stereo not given),-74% (active)
12,CC1=C(C=O)C2=C(C)C3(CC3)[C@@](C)(O)C(=O)C2=C1,10.3% (inactive)
13,N#C[Se]CC(=O)Nc1cccc(C(F)(F)F)c1,-46.7% (active)
14,Cc1ccc2[nH]c(=S)n(-c3ccc(F)cc3)c(=O)c2c1,98.7% (inactive)
15,C=CC[Se]C(=O)c1cncc(C(=O)[Se]CC=C)c1,-74.7% (active)
16,O=C(/C=C/c1cccc(Br)c1)c1nc2ccccc2n1Cc1ccc(F)cc1,34% (inactive)
17,COC(=O)C[C@](O)(CCC(C)C)C(=O)O[C@@H]1C(OC)=C[C@]23CCCN2CCc2cc4c(cc2[C@H]13)OCO4,-68% (active)
18,CC12OOC(C)(OO1)C2CCC(=O)NCCCNc1ccnc2cc(Cl)ccc12 (stereo not given),68.8% (inactive)
19,COc1ccc(OC)c(/C=C/C(=O)c2nc3ccccc3n2Cc2ccc(F)cc2)c1,-49.1% (active)
20,C#CCCCN(CCNc1ccnc2cc(Cl)ccc12)C(=O)CCC(=O)O[C@@H]1O[C@@H]2OC3(C)CC[C@H]4[C@H](C)CC[C@@H]([C@H]1C)[C@@]24OO3,35.7% (inactive)

row,Structure (SMILES),growth
1,COCCOCCOCCOc1ccc(-n2cc(-c3ccc(O[C@H]4O[C@@H]5OC6(C)CC[C@H]7[C@H](C)CC[C@@H]([C@H]4C)[C@@]57OO6)cc3)nn2)cc1,27.2% (inactive)
2,C[C@H]1[C@H](OC(=O)CCC(=O)N(CCCc2cn(-c3ccc(CN4CCOCC4)cc3)nn2)CCNc2ccnc3cc(Cl)ccc23)O[C@@H]2OC3(C)CC[C@H]4[C@H](C)CC[C@@H]1[C@@]24OO3,45.3% (inactive)
3,O=C(/C=C/c1ccccc1Cl)c1nc2ccccc2n1Cc1ccc(F)cc1,-78.2% (active)
4,COc1cc(OC)c(/C=C/C(=O)c2nc3ccccc3n2Cc2ccc(F)cc2)c(OC)c1,89% (inactive)
5,C[C@H]1[C@H](OC(=O)CCC(=O)Nc2cnccn2)O[C@@H]2OC3(C)CC[C@H]4[C@H](C)CC[C@@H]1[C@@]24OO3,25.9% (inactive)
6,CC[C@@]12CC(C(=O)OC)=C3Nc4cc5c(cc4[C@@]34CCN(C[C@H]3O[C@H]31)[C@@H]24)[C@@H]1[C@H](O5)[C@@H](O)[C@@]2(CC)CC(C(=O)OC)=C3Nc4cc(OC)ccc4[C@@]34CCN1[C@@H]24,1.41% (active)
7,CC[C@]12C=CCN3CC[C@@]4(c5ccc(OC)cc5N(C)[C@H]4[C@@](O)(C(=O)OC)[C@@H]1OC(=O)CCC[P+](c1ccc(F)cc1)(c1ccc(F)cc1)c1ccc(F)cc1)[C@@H]32,35.5% (inactive)
8,O=C(/C=C/c1ccc(Br)cc1)c1nc2ccccc2n1Cc1ccc(Br)cc1,-36.3% (active)
9,CC[C@]12C=CCN3CC[C@@]4(c5ccc(OC)cc5N(C)[C@H]4[C@@](O)(C(=O)OC)[C@@H]1OC(=O)CCCC[P+](c1ccc(C)cc1)(c1ccc(C)cc1)c1ccc(C)cc1)[C@@H]32,-92.4% (active)
10,CC(=C\C(=O)Oc1ccc2c3c1OC1C(O)CCC4(O)C(C2)N(CC2CCC2)CCC314)/C=C1\CCCc2ccccc21 (stereo not given),64.3% (inactive)
11,O=C(/C=C/c1ccc(Cl)cc1Cl)c1nc2ccccc2n1Cc1ccc(Br)cc1,72.3% (inactive)
12,CC[C@]12C=CCN3CC[C@@]4(c5ccc(OC)cc5N(C)[C@H]4[C@@](O)(C(=O)OC)[C@@H]1OC(=O)CCCC[P+](c1ccc(OC)cc1)(c1ccc(OC)cc1)c1ccc(OC)cc1)[C@@H]32,-90.7% (active)
13,O=C(/C=C/c1ccccc1)c1nc2ccccc2n1Cc1ccc(Br)cc1,-71.5% (active)
14,O=C(/C=C/c1cccc(Br)c1)c1nc2ccccc2n1Cc1ccc(Br)cc1,-50.7% (active)
15,CCC[Se]C(=O)c1ccc(C(=O)[Se]CCC)s1,-49.2% (active)
16,CC12OOC(C)(OO1)C2CCC(=O)NCCNc1ccnc2cc(Cl)ccc12 (stereo not given),92.6% (inactive)
17,O=C(NC([Se])=NC1CCCCC1)c1ccccc1,19% (inactive)
18,CC[C@]12C=CCN3CC[C@@]4(c5ccc(OC)cc5N(C)[C@H]4[C@@](O)(C(=O)OC)[C@@H]1OC(=O)CCC[P+](C1CCCCC1)(C1CCCCC1)C1CCCCC1)[C@@H]32,-4.73% (active)
19,COc1cc2cc(C(=O)N3C[C@@H](CCl)c4c3cc(OC(=O)N3CCN(C(=O)CCC(=O)N5CCN(C)CC5)[C@@H]5CSSC[C@@H]53)c3ccccc43)[nH]c2c(OC)c1OC,-93% (active)
20,O=C(/C=C/c1ccc(F)cc1)c1nc2ccccc2n1Cc1ccc(F)cc1,14.6% (inactive)
